In PubChem BioAssay (NCATS):
Results filed as inconclusive are left out. Calls of active or inactive are those of the source. The call rests on the fitted dose curve; in most records, active means well fitted cell-killing curve with a large enough effect; inconclusive means small, poorly fitted or top-dose-only effect, or effect the other way; inactive means flat fitted curve, though single readings scatter.

How the values were obtained:
Assay in all cases: Primary qHTS to identify gynecologic anti-cancer compounds using libraries of approved drugs and bioactive compounds (AID 1345084); further: nearly all actives have a fitted effect of over 55% in size
[1] = tested on: C33A; settings: Gynecologic cancer cell panel viability, ATPlite luminescence, 48 h; series mostly up to 57.5 µM
Procedure, shortened: (§1)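 Five-concentration response, 48 h; readout is ATP-driven luciferase luminescence.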

[2] = tested on: CAOV3; settings: Gynecologic cancer cell panel viability, ATPlite luminescence, 48 h; series mostly up to 57.5 µM
Procedure, shortened: as §1

[3] = tested on: CASKI; settings: Gynecologic cancer cell panel viability, ATPlite luminescence, 48 h; series mostly up to 57.5 µM
Procedure, shortened: as §1

[4] = tested on: Es-2; settings: Gynecologic cancer cell panel viability, ATPlite luminescence, 48 h; series mostly up to 57.5 µM
Procedure, shortened: as §1

[5] = tested on: HeLa; settings: Gynecologic cancer cell panel viability, ATPlite luminescence, 48 h; series mostly up to 57.5 µM
Procedure, shortened: as §1

[6] = tested on: Hek293T; settings: Gynecologic cancer cell panel viability, ATPlite luminescence, 48 h, control line for the selectivity index; series mostly up to 57.5 µM
Procedure, shortened: as §1

[7] = tested on: JEG-3; settings: Gynecologic cancer cell panel viability, ATPlite luminescence, 48 h; series mostly up to 57.5 µM
Procedure, shortened: as §1

[8] = tested on: OV90; settings: Gynecologic cancer cell panel viability, ATPlite luminescence, 48 h; series mostly up to 57.5 µM
Procedure, shortened: as §1

[9] = tested on: PA-1; settings: Gynecologic cancer cell panel viability, ATPlite luminescence, 48 h; series mostly up to 57.5 µM
Procedure, shortened: as §1

[10] = tested on: SKOV3; settings: Gynecologic cancer cell panel viability, ATPlite luminescence, 48 h; series mostly up to 57.5 µM
Procedure, shortened: as §1

[11] = tested on: Tov-21-G; settings: Gynecologic cancer cell panel viability, ATPlite luminescence, 48 h; series mostly up to 57.5 µM
Procedure, shortened: as §1

[12] = tested on: Tov112D; settings: Gynecologic cancer cell panel viability, ATPlite luminescence, 48 h; series mostly up to 57.5 µM
Procedure, shortened: as §1
On the % scale 0 is the no-effect control and ±100 the full control effect; potency means the concentration at half of the fitted maximal effect.

C=C(F)c1sc(CNCCCNc2cc(=O)c3ccccc3[nH]2)c(C)c1Br
inactive: Potency [1] | Potency [2] | Potency [3] | Potency [4] | Potency [5] | Potency [6] | Potency [7] | Potency [8] | Potency [9] | Potency [10] | Potency [11] | Potency [12]

COC(=O)C1=COC(O[C@@H]2O[C@H](CO)[C@@H](O)[C@H](O)[C@H]2O)[C@H]2[C@@H]1[C@H](OC(=O)CCc1ccc(O)cc1)C[C@]2(C)O (some centres not stated)
inactive: Potency [1] | Potency [2] | Potency [3] | Potency [4] | Potency [5] | Potency [6] | Potency [7] | Potency [8] | Potency [9] | Potency [10] | Potency [11] | Potency [12]

C=C1CC23CC1CCC2C12OC(=O)C(C)(CCC1O)C2C3C(=O)O (configuration not stated)
inactive: Potency [1] | Potency [2] | Potency [3] | Potency [4] | Potency [5] | Potency [6] | Potency [7] | Potency [8] | Potency [9] | Potency [10] | Potency [11] | Potency [12]

C=C1C[C@@]23CCC4[C@@](C)(CCC[C@@]4(C)C(=O)OC)C2CC[C@@H]1C3 (some centres not stated)
inactive: Potency [1] | Potency [2] | Potency [3] | Potency [4] | Potency [5] | Potency [6] | Potency [7] | Potency [8] | Potency [9] | Potency [10] | Potency [11] | Potency [12]

CC1(C)CC[C@]2(C(=O)OC3OC(CO)C(O)C(O)C3O)CC[C@]3(C)C(=CCC4[C@@]5(C)CC[C@H](OC6OC(C(=O)O)C(O)C(OC7OC(CO)C(O)C(O)C7O)C6O)C(C)(C)C5CC[C@]43C)C2C1 (some centres not stated)
inactive: activity change, negative = cytotoxicity [1] 0.815% [at 11.6 µM] | activity change, negative = cytotoxicity [2] -9.9% [at 11.6 µM] | activity change, negative = cytotoxicity [3] 5.34% [at 11.6 µM] | activity change, negative = cytotoxicity [4] -1.41% [at 11.6 µM] | activity change, negative = cytotoxicity [5] 2% [at 11.6 µM] | activity change, negative = cytotoxicity [6] 0.993% [at 11.6 µM] | activity change, negative = cytotoxicity [7] 1.51% [at 11.6 µM] | activity change, negative = cytotoxicity [8] 9.69% [at 11.6 µM] | activity change, negative = cytotoxicity [9] 4.28% [at 11.6 µM] | activity change, negative = cytotoxicity [10] -1.26% [at 11.6 µM] | activity change, negative = cytotoxicity [11] -2.48% [at 11.6 µM] | activity change, negative = cytotoxicity [12] 6.25% [at 11.6 µM]

O=C(O)C(O[C@@H]1O[C@H](CO[C@@H]2O[C@H](CO)[C@@H](O)[C@H](O)[C@H]2O)[C@@H](O)[C@H](O)[C@H]1O)c1ccccc1 (some centres not stated)
inactive: Potency [1] | Potency [2] | Potency [3] | Potency [4] | Potency [5] | Potency [6] | Potency [7] | Potency [8] | Potency [9] | Potency [10] | Potency [11] | Potency [12]

COc1cc(O)cc(C)c1C(=O)OC1C(CO)OC(OC2C(O)C(O)C(O)C(O)C2O)C(O)C1O (configuration not stated)
inactive: Potency [1] | Potency [2] | Potency [3] | Potency [4] | Potency [5] | Potency [6] | Potency [7] | Potency [8] | Potency [9] | Potency [10] | Potency [11] | Potency [12]

COc1ccc(C[C@H](N)C(=O)N[C@@H]2[C@H](O)[C@H](n3cnc4c(N(C)C)ncnc43)O[C@@H]2CO)cc1
active: Potency [1] 3160 nM | Potency [2] 1580 nM | Potency [3] 2240 nM | Potency [4] 2510 nM | Potency [5] 1260 nM | Potency [6] 2240 nM | Potency [7] 3550 nM | Potency [8] 7940 nM | Potency [9] 1000 nM | Potency [10] 2820 nM | Potency [11] 4470 nM | Potency [12] 1780 nM

N#Cc1ccc2[nH]cc(CCCCN3CCN(c4ccc5oc(C(N)=O)cc5c4)CC3)c2c1
inactive: Potency [1] | Potency [2] | Potency [3] | Potency [4] | Potency [5] | Potency [6] | Potency [7] | Potency [8] | Potency [9] | Potency [10] | Potency [11] | Potency [12]

COC(=O)c1cc(OC)cc(OC)c1C(=O)c1c(OC)cc2c(c1O)C1CCCC(C)(O2)O1 (configuration not stated)
inactive: Potency [1] | Potency [2] | Potency [3] | Potency [4] | Potency [5] | Potency [6] | Potency [7] | Potency [8] | Potency [9] | Potency [10] | Potency [11] | Potency [12]

CC12CCC3c4ccc(O)cc4CCC3C1CC(OC1OC(C(=O)O)C(O)C(O)C1O)C2O (configuration not stated)
inactive: Potency [1] | Potency [2] | Potency [3] | Potency [4] | Potency [5] | Potency [6] | Potency [7] | Potency [8] | Potency [9] | Potency [10] | Potency [11] | Potency [12]

C=CC1(C)C=C2C(=O)OC(=O)C3=C(CCCC3(C)C)C2(O)CC1 (configuration not stated)
inactive: Potency [1] | Potency [2] | Potency [3] | Potency [4] | Potency [5] | Potency [6] | Potency [7] | Potency [8] | Potency [9] | Potency [10] | Potency [11] | Potency [12]

COc1cc(/C=C/C(=O)O[C@H]2[C@H](O)[C@@H](CO)O[C@@]2(CO)O[C@H]2O[C@H](CO)[C@@H](O)[C@H](O)[C@H]2O)ccc1O
inactive: Potency [1] | Potency [2] | Potency [3] | Potency [4] | Potency [5] | Potency [6] | Potency [7] | Potency [8] | Potency [9] | Potency [10] | Potency [11] | Potency [12]

COc1c2c(c(CO)c3c1C(=O)OC3)OC1(C)CCC3(O)C(C)(C)OC(=O)CCC3(C)C1C2 (configuration not stated)
inactive: Potency [1] | Potency [2] | Potency [3] | Potency [4] | Potency [5] | Potency [6] | Potency [7] | Potency [8] | Potency [9] | Potency [10] | Potency [11] | Potency [12]

CC(O)CO[C@@H]1O[C@H](CO)[C@@H](O)[C@H](O)[C@H]1O (some centres not stated)
inactive: Potency [1] | Potency [2] | Potency [3] | Potency [4] | Potency [5] | Potency [6] | Potency [7] | Potency [8] | Potency [9] | Potency [10] | Potency [11] | Potency [12]

CC1=C2C(O)C(=O)OC(c3ccoc3)C2(C)CCC1O (configuration not stated)
inactive: Potency [1] | Potency [2] | Potency [3] | Potency [4] | Potency [5] | Potency [6] | Potency [7] | Potency [8] | Potency [9] | Potency [10] | Potency [11] | Potency [12]
